NS1 function inh: blocks influenza NS1 protein function; Potency, µM (titrated, usually from 46.1 µM), for inactives: top-dose activity, positive = more growth; 0.4% of 270,000 active; calls by dose curve; further: actives are rising curves; nearly all actives have a fitted effect of over 50% in size
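In this qHTS, NS1 from influenza A is expressed in budding yeast, where it slows growth. Cells are switched from glucose to 2% galactose medium (pH 6.0, -URA), treated with compound, and growth recovery is read at OD600.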
LmPK inhibitor: blocks Leishmania mexicana pyruvate kinase activity; 0.37% of 290,000 active; purified LmPK, Kinase-Glo ATP luminescence, 1 h; Potency, µM (top dose mostly 57.5 µM), for the others: top-dose activity change, negative = inhibition, actives largely listed as inhibitors; Q27686; further: on the % scale 0 is the no-effect control and ±100 the full control effect
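Screened at intermediate enzyme activity to detect both inhibitors and activators: LmPK at 0.1 nM, with a 0.5 nM enzyme column as activation reference. PEP 0.5 mM, ADP 0.1 mM; ATP detected by luminescence after 1 h.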
Giardia FBPA inh-1: Giardia lamblia aldolase inhibition. purified Giardia FBPA. Potency, µM (top dose mostly 59.6 µM), without a hit: at the highest dose activity, negative = inhibition, usual class: inhibitors. 0.71% of 290,000 active. AID 2451; further: on the % scale 0 is the no-effect control and ±100 the full control effect; nearly all actives have a fitted effect of over 55% in size
Target sequence (A8B2U2 whole entry, looked up): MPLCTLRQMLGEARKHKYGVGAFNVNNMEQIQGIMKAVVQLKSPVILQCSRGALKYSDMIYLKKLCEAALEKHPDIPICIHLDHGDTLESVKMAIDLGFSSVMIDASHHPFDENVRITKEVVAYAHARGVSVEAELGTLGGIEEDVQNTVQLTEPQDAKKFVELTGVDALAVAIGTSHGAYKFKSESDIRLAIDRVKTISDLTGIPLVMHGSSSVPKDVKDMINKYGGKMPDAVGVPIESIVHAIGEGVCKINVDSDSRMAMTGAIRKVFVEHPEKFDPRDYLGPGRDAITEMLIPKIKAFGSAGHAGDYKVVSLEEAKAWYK
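40 nM FBPA preincubated 10 min at RT with compound (up to 57.5 uM final), then substrate plus GAPDH/TPI/NAD/arsenate coupling and diaphorase/resazurin added. Fluorescence read after 20 min at RT, 525/598 nm.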
AMA1-RON2 inh: AMA1-RON2 (P. falciparum) interaction inhibition; AlphaScreen AMA1-biotinylated RON2 peptide binding; Potency, µM (highest dose often 58.2 µM), for inactives: top-dose activity change, negative = inhibition, actives largely listed as inhibitors; 0.2% of 360,000 active;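 further: 0% = vehicle wells and -100% = peptide control; nearly all actives have a fitted effect of over 45% in size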
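AMA1 (3D7) with his tag at 25 nM final met compounds first, then biotinylated RON2 peptide at 25 nM; detection used donor plus acceptor beads, 10 µg/mL apiece, read by AlphaScreen after 30 min at room temperature.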
Tb PYK inh: inhibitors of Trypanosoma brucei pyruvate kinase | TbPYK enzyme, Kinase-Glo Plus ATP luminescence, 45 min | Potency, µM (top dose mostly 76.8 µM), inactives show at the top dose activity, negative = inhibition, most hits filed as inhibitors | Q57TT1 | 0.12% of 410,000 active; further: on the % scale 0 is the no-effect control and ±100 the full control effect; nearly all actives have a fitted effect of over 50% in size
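T. brucei PYK with substrate was exposed to pin-transferred compounds across a concentration series, then started with 130 uM ADP (final). After 45 min at room temperature, Kinase-Glo Plus luminescence was read, normalized and curve-fitted.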
Giardia growth: inhibitors of Giardia lamblia growth; shares compounds with Giardia FBPA inh-1; Giardia lamblia trophozoite growth inhibition; Potency, µM (series often up to 57.5 µM), for the others: at the top dose activity change, negative = inhibition, actives largely listed as inhibitors; 5% of 1,500 active; AID 2785;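 further: trophozoites exposed to compound for 48 h at 37 °C; on the % scale 0 is the no-effect control and ±100 the full control effect; nearly all actives have a fitted effect of over 70% in size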
Mammal cell tox: toxic to mammalian cells in Giardia aldolase counter-screen. shares compounds with Giardia FBPA inh-1. mammalian cell viability counter-screen, qHTS. Potency, µM (series often up to 57.5 µM), inactives show at the highest dose viability change, negative = toxicity, usual class: inhibitors. 4% of 1,500 active;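 further: Chinese hamster ovary cells used as mammalian cytotoxicity surrogate; viability measured as cellular ATP by luminescence; compound exposure lasted 48 h before reading; on the % scale 0 is the no-effect control and ±100 the full control effect; nearly all actives have a fitted effect of over 60% in size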
Giardia FBPA inh-2: confirmation of Giardia fructose-bisphosphate aldolase inhibitors; shares compounds with Giardia FBPA inh-1; purified Giardia aldolase enzyme activity, qHTS; Potency, µM (top dose mostly 57.5 µM), for the others: top-dose activity change, negative = inhibition, actives largely listed as inhibitors; 5% of 1,500 active; AID 2787; further: on the % scale 0 is the no-effect control and ±100 the full control effect; nearly all actives have a fitted effect of over 45% in size
Rabbit aldolase: rabbit FBP aldolase inhibition by Giardia aldolase hits; shares compounds with Giardia FBPA inh-1; Rabbit muscle FBPA enzyme inhibition, selectivity counter-screen; Potency, µM (top dose mostly 57.5 µM), without a hit: at the highest dose activity, negative = inhibition, most hits filed as inhibitors; 4% of 1,500 active; further: on the % scale 0 is the no-effect control and ±100 the full control effect; nearly all actives have a fitted effect of over 60% in size
GAPDH coupling: GAPDH inhibition flagged for Giardia aldolase hits; shares compounds with Giardia FBPA inh-1; GAPDH coupling enzyme counterscreen, biochemical, qHTS; AID 2795; Potency, µM (highest dose often 57.5 µM), without a hit: at the highest dose activity change, negative = inhibition, usual class: inhibitors; 6% of 1,500 active; further: on the % scale 0 is the no-effect control and ±100 the full control effect; nearly all actives have a fitted effect of over 55% in size
* = called active by the depositor; ? = inconclusive; . = no result given; ! = not confirmed by another sample; [ ] = remark or other dose. Shown are actives, neighbours in structure and some others; about 1.2% of the full set was active somewhere. Unless noted, the call rests on the fitted dose curve; in most records, active means well fitted curve in the direction sought with a large enough effect; inconclusive means small, poorly fitted or top-dose-only effect, or another doubt; inactive means no such curve, though single readings can be large; an effect the other way counts as inactive or inconclusive. Potency means the concentration at half of the fitted maximal effect.

SMILES | NS1 function inh | LmPK inhibitor | Giardia FBPA inh-1 | AMA1-RON2 inh | Tb PYK inh | Giardia growth | Mammal cell tox | Giardia FBPA inh-2 | Rabbit aldolase | GAPDH coupling
COc1ccc(CCCC(=O)N/N=C/c2ccccc2OC)cc1 | . | 8% | 16µM* | 22% | -6% | -12%[10.4 µM] | -12% | ? | 40µM* | 25µM*
Cc1[nH]n(-c2ccccc2)c(=O)c1/C=N/O | 7% | -7% | 16µM* | 31% | 0% | ? | -5% | -14% | 2% | 9%
O=C(Nc1nc(-c2ccccn2)cs1)c1ccco1 | . | -4% | 16µM* | -59% | -5% | ? | 40µM* | 1% | -7% | -19%
COc1ccc(-c2nc(CSc3nnc(C)n4c3cc3occc34)c(C)o2)cc1OC | . | . | . | . | -8% | . | . | . | . | .
COC(=O)C/C=C1\c2ccc3c(c2[C@@H](OC)[C@@H]1C)OCO3 | . | . | -5% | . | . | . | . | . | . | .
CC1CCCCN1S(=O)(=O)c1ccc(C(=O)Nc2nnc(-c3ccccc3Cl)o2)cc1 (stereo unspecified) | -22% | -1% | ? | 73% | 10% | . | . | . | . | .
COc1cccc(NC2=C(C#N)C(=O)NC(c3cccc(OC)c3O)S2)c1 (stereo unspecified) | 1% | 2% | 16µM* | 22% | -9% | ? | 3% | ? | -2% | -25%
Nc1nc2ncc(=O)[nH]c2c(=O)[nH]1 | . | . | -26% | . | . | . | . | . | . | .
CC(C)=C1C(=O)C(c2ccccc2)=C2CN3C(=O)N(CCc4ccccc4)C(=O)[C@]3(Cc3ccccc3)[C@H]21 | . | . | 3% | . | . | . | . | . | . | .
CC(C)N(CC#CCC(O)(c1ccccc1)C1CCCC1)CCO (stereo unspecified) | -1% | 6% | 10µM* | -26% | -9% | 4%[38.3 µM] | -3% | 2% | 1% | 0%
N#Cc1cccc(N=c2ssnc2Cl)c1 | . | -23% | 20µM* | -11% | 18µM* | ? | 2% | -11% | ? | 13%
O=C(NCCCNCCCNC(=O)c1ccc(/C=N/O)nc1)c1ccc(/C=N/O)nc1 | 8% | -1% | 4µM* | -44% | 6% | -18%[38.3 µM] | 2% | -9% | -4% | -25%
CC(C)=CCC/C(C)=C/CO/N=C1/C[C@@H](O)[C@@H](O)[C@@H]2[C@@H]3C(=O)N(C(C)(C)C)C(=O)[C@H]3CC[C@@H]12 | . | . | -2%[12.9 µM] | . | . | . | . | . | . | .
O=C(Nc1ccc(F)cc1)c1nc[nH]c1C(=O)Nc1ccccc1[N+](=O)[O-] | 2% | 1% | 1% | 17% | 6% | . | . | . | . | .
O=c1c2cn[nH]c2[nH]c(=S)n1-c1ccccc1Cl | . | -4% | 25µM* | 33% | -15% | 28% | 17% | 7% | 2% | 13%
COc1cccc(CN2c3ccccc3-c3nc(SCC(=O)Nc4ccccc4Cl)ncc3S2(=O)=O)c1 | . | . | . | . | -5% | . | . | . | . | .
COc1ccc(NC(=S)NNc2ccc([N+](=O)[O-])cc2S(=O)(=O)Nc2ccc(C)cc2C)cc1 | 18% | -10% | -5% | -4% | ? | . | . | . | . | .
S=C(NCCc1ccccc1)Nc1c(Cl)cccc1Cl | -2% | 11% | 10µM* | 72% | -16% | -10%[38.3 µM] | -30% | ? | ? | ?
COc1cc(NS(=O)(=O)c2cc(Br)cc3c2N(C(C)=O)C(C)C3)cc(OC)c1 (stereo unspecified) | . | . | . | . | -1% | . | . | . | . | .
CCc1nnc(N/N=C/c2c(F)cccc2Cl)n1N | -23% | -4% | 20µM* | 32% | 10% | -26% | 1% | -27% | -15% | -13%
O=c1ccc2c(OCCCCc3ccccc3)c3ccoc3cc2o1 | -15% | . | 1% | . | . | . | . | . | . | .
COC/C=C/C1=CC2=CC(=O)C(C)(OC(=O)c3cnc4ccccc4n3)C(=O)C2=CN1Cc1ccccc1 (stereo unspecified) | ? | -3%[11.5 µM] | 2.2µM* | -27% | 3% | -20%[38.3 µM] | -8% | ? | ? | 25µM*

Screening data from PubChem.
